# Legend:
# Experiment in all cases: DAPPL (digital affinity profiling via proximity ligation, sequencing); 10 mM Tris-HCl pH 7.5, 50 mM NaCl, 1 mM DTT, 4% glycerol, room temperature, 30 min; GST-TFs on glutathione beads, 16-mer random dsDNA library, 0.1% formaldehyde crosslink after washing; high values mean tight binding
# Settings in all cases: protein: recombinant; tags: N-terminal GST; dsDNA, one strand shown
# FLI1 = target: T1, FLI1 (Homo sapiens, UniProt Q01543 1-452)
# T1 sequence: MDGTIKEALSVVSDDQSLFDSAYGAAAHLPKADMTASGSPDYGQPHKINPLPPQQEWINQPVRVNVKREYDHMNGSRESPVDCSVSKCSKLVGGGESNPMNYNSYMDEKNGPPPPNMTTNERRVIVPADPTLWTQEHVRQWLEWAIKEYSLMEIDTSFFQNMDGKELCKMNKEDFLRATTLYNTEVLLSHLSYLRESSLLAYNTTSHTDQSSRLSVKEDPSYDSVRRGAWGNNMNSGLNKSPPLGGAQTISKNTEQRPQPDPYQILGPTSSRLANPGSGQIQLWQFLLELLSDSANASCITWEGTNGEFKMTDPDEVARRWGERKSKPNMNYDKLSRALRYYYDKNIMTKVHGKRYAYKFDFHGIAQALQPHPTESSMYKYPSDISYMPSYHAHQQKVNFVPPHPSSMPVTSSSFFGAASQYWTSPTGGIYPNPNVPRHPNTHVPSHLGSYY
# How it was run: (§1)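 In yeast, human transcription factors were expressed with a GST fusion, then pulled down on glutathione beads and given DNA barcodes. Pooled with a tag-only sample, they were exposed to 200 nmole of a 16-mer random double-stranded DNA library (Tris/NaCl/DTT/glycerol buffer, room temperature, 30 min), washed, crosslinked with 0.1% formaldehyde, proximity-ligated using BsaI/T4 ligase for 1 h at 37 °C, PCR-amplified and read on an Illumina NextSeq500. Each hexamer's frequency of reads for a factor, divided by the matching frequency for the tag-only sample, gives the binding signal.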
# ELK1 = target: T2, ELK1 (Homo sapiens, UniProt P19419 1-428)
# T2 sequence: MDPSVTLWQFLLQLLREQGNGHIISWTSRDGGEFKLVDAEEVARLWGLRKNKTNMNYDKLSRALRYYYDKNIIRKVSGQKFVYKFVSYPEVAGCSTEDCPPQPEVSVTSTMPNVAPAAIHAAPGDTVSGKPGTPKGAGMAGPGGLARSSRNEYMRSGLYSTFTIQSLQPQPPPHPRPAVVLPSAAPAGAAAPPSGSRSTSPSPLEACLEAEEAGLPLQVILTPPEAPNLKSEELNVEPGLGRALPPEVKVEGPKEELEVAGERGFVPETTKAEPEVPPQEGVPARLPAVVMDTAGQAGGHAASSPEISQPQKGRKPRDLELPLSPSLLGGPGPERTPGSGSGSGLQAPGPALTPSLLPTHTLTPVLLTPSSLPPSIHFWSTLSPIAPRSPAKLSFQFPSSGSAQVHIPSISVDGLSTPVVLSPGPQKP
# How it was run: as §1
# GABPA = target: T3, GABPA (Homo sapiens, UniProt Q06546 1-454)
# T3 sequence: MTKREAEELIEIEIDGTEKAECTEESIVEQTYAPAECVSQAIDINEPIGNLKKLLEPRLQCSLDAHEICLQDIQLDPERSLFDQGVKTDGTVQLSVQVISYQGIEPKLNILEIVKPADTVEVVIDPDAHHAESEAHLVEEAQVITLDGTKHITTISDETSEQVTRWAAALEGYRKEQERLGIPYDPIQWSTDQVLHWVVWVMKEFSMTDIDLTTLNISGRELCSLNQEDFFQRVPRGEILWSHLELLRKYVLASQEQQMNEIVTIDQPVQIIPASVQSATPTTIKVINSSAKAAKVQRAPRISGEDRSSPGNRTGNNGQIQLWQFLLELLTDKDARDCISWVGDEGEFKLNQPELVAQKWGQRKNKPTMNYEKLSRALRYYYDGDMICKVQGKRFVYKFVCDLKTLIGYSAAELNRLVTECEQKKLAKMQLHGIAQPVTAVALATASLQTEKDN
# How it was run: as §1
# ERG = target: T4, ERG (Homo sapiens, UniProt P11308 1-479)
# T4 sequence: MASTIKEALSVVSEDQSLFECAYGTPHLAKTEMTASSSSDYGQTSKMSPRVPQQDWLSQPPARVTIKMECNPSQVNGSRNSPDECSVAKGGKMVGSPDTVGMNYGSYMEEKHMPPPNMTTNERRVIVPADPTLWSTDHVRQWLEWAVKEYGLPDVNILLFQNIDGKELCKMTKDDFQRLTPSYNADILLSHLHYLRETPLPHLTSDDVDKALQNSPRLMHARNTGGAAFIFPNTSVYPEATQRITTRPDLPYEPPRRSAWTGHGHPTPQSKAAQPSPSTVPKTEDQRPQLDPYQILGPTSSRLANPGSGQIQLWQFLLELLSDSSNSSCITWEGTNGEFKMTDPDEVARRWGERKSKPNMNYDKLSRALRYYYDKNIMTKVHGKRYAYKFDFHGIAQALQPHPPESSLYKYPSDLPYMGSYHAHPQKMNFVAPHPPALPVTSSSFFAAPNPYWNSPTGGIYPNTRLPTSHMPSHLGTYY
# How it was run: as §1
# ELF1 = ELF1 (Homo sapiens, UniProt P32519 1-619)
# How it was run: as §1
# EHF = target: T5, EHF (Homo sapiens, UniProt Q9NZC4 1-300)
# T5 sequence: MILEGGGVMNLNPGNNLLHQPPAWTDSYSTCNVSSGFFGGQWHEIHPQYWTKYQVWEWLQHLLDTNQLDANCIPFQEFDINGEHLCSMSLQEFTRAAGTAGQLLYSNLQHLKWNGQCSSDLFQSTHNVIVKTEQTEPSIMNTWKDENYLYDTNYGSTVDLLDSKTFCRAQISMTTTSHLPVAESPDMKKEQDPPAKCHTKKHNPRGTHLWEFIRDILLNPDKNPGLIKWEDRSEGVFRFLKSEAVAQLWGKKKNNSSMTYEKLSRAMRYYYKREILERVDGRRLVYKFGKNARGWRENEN
# How it was run: as §1
# SPI1 = SPI1 (Homo sapiens, UniProt P17947 1-270)
# How it was run: as §1
# SPIB = SPIB (Homo sapiens, UniProt Q01892 1-262)
# How it was run: as §1
# ELK3 = target: T6, ELK3 (Homo sapiens, UniProt P41970 1-407)
# T6 sequence: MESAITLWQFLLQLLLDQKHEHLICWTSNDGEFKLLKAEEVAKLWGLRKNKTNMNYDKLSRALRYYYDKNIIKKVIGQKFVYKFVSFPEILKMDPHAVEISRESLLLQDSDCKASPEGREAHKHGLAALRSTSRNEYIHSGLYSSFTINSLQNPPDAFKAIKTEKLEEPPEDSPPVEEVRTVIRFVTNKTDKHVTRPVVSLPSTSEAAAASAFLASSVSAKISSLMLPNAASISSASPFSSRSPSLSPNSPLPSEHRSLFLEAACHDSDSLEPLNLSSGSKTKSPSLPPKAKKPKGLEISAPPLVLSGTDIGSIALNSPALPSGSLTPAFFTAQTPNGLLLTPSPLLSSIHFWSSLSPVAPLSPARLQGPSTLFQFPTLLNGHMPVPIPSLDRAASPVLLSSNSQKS
# How it was run: as §1
# Chain of SPIB (Q01892 whole entry): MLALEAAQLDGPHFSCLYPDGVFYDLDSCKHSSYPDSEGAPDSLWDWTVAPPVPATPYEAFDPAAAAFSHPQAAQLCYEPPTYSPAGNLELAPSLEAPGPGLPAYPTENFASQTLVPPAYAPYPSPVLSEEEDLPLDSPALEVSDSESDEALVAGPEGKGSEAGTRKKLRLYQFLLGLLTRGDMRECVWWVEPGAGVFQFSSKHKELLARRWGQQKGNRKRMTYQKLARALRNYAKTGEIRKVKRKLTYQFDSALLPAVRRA
# Chain of ELF1 (P32519 whole entry): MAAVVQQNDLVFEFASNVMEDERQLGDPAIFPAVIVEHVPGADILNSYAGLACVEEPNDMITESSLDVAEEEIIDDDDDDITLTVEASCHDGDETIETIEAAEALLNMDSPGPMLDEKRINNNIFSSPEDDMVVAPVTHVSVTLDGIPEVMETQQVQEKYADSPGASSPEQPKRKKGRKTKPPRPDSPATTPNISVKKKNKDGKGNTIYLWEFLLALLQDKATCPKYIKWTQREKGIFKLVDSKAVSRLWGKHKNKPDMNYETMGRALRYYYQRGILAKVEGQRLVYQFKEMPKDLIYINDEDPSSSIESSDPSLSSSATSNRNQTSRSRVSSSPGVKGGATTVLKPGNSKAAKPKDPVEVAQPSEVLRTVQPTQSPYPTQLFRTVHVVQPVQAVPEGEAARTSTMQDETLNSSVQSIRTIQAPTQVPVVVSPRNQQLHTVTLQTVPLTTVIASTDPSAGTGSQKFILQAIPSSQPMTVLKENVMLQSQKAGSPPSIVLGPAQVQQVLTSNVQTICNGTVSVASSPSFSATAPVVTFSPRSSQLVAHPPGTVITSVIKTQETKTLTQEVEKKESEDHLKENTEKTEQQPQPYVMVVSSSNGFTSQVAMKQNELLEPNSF
sequence,measurement,setting,value
ACGACT,binding signal,FLI1,"1.27 fold enrichment (6-mer frequency, TF over GST control)"
same,binding signal,ELK1,"1.28 fold enrichment (6-mer frequency, TF over GST control)"
same,binding signal,GABPA,"1.36 fold enrichment (6-mer frequency, TF over GST control)"
same,binding signal,ERG,"1.24 fold enrichment (6-mer frequency, TF over GST control)"
same,binding signal,ELF1,"1.19 fold enrichment (6-mer frequency, TF over GST control)"
same,binding signal,EHF,"1.17 fold enrichment (6-mer frequency, TF over GST control)"
same,binding signal,SPI1,"1.27 fold enrichment (6-mer frequency, TF over GST control)"
same,binding signal,SPIB,"1.17 fold enrichment (6-mer frequency, TF over GST control)"
same,binding signal,ELK3,"1.24 fold enrichment (6-mer frequency, TF over GST control)"

# Source: PMC7862700, “An all-to-all approach to the identification of sequence-specific readers for epigenetic DNA modifications on cytosine”
